# Data as given in the supplement of paper PMC8728848.
# The full list was thinned out, with the strongest signals kept by preference.
# B1: Sp8391B-bot-388-20-388 (Bacteroides ovatus) (protein)
# chain: GCQNNDENEQHYDNKLFISASNFTKEILFKAGDTNVETGLSVAIAKPEEHDIKVTMSPAPELLSTYKLAYYDETAVLLSEEHYSMPETSTTIKSGSIVSPELPIEFINTGELDIKTTYVLPVTIKSVEGIGVLQSAKTYYYVFRGASLINVVCNISRNRAYPDFKNDSKFNNLTENTMEILFKANSFPNTLNTLMGIESNYLLRIGDATIPNNQLQVATSVNNCTSADLQLESGKWYHVAVAFNKGNVKVYINGVEKLSGSTGKSSVSLGAKHTNEEDGSRCFWVGYSYKDDRYFDGVVSEVRIWNRALTAEEIQATNHFYTIEPESEGLIAYWKFDEGSGTVAKDYSVSGYDLTIEKEPKWESVSLPQ
# What was measured:
# Assay in all cases: glycan array binding signal (z-score within array); higher = stronger binding
# Conditions in all cases: glycan notation: IUPAC condensed, linker removed
# Fuc(a1-2)Gal = molecular target: Fuc(a1-2)Gal
# Outline: (§1)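 The Consortium for Functional Glycomics database supplied 3228 glycan arrays, of which those lacking an available protein sequence were dropped. The binding signal, a within-array Z-score, was averaged across arrays of the same protein sequence and across linkers. Negative scores can be read as non-binding.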
# [1] = molecular target: Fuc(a1-2)Gal(b1-3)GlcNAc(b1-2)Man(a1-3)[Fuc(a1-2)Gal(b1-3)GlcNAc(b1-2)Man(a1-6)]Man(b1-4)GlcNAc(b1-4)GlcNAc
# Outline: as §1
# [2] = molecular target: Fuc(a1-2)Gal(b1-3)GlcNAc(b1-3)[Gal(b1-4)GlcNAc(b1-6)]Gal(b1-4)Glc
# Outline: as §1
# [3] = molecular target: Fuc(a1-2)Gal(b1-3)[Fuc(a1-4)]GlcNAc(b1-3)[Gal(b1-4)GlcNAc(b1-6)]Gal(b1-4)Glc
# Outline: as §1
# [4] = molecular target: Fuc(a1-2)Gal6S(b1-3)GlcNAc6S
# Outline: as §1
# [5] = molecular target: Fuc(a1-2)[Gal(a1-3)]Gal(b1-4)GlcNAc
# Outline: as §1
# [6] = molecular target: Fuc(a1-2)[GalNAc(a1-3)]Gal(b1-3)GlcNAc(b1-2)Man(a1-3)[Fuc(a1-2)[GalNAc(a1-3)]Gal(b1-3)GlcNAc(b1-2)Man(a1-6)]Man(b1-4)GlcNAc(b1-4)GlcNAc
# Outline: as §1
# [7] = molecular target: Fuc(a1-2)[GalNAc(a1-3)]Gal(b1-3)GlcNAc(b1-3)GalNAc
# Outline: as §1
# [8] = molecular target: Fuc(a1-2)[GalNAc(a1-3)]Gal(b1-4)[Fuc(a1-3)]GlcNAc(b1-3)GalNAc
# Outline: as §1
# [9] = molecular target: Fuc(a1-3)[Gal(b1-4)]GlcNAc(b1-6)GalNAc
# Outline: as §1
# [10] = molecular target: Gal(a1-3)Gal(b1-3)[Fuc(a1-4)]GlcNAc(b1-2)Man(a1-3)[Gal(a1-3)Gal(b1-3)[Fuc(a1-4)]GlcNAc(b1-2)Man(a1-6)]Man(b1-4)GlcNAc(b1-4)GlcNAc
# Outline: as §1
# Gal(a1-3)Gal(b1-4)GlcNAc = molecular target: Gal(a1-3)Gal(b1-4)GlcNAc
# Outline: as §1
# [11] = molecular target: Gal(a1-3)Gal(b1-4)[Fuc(a1-3)]GlcNAc
# Outline: as §1
# Gal(a1-3)GalNAc = molecular target: Gal(a1-3)GalNAc
# Outline: as §1
# [12] = molecular target: Gal(a1-4)Gal(b1-3)GlcNAc(b1-2)Man(a1-3)[Gal(a1-4)Gal(b1-3)GlcNAc(b1-2)Man(a1-6)]Man(b1-4)GlcNAc(b1-4)GlcNAc
# Outline: as §1
# [13] = molecular target: Gal(b1-3)GalNAc(b1-4)Gal(b1-4)Glc
# Outline: as §1
# [14] = molecular target: Gal(b1-3)GlcNAc(b1-2)Man(a1-3)[Gal(b1-3)GlcNAc(b1-2)Man(a1-6)]Man(b1-4)GlcNAc(b1-4)GlcNAc
# Outline: as §1
# [15] = molecular target: Gal(b1-3)GlcNAc(b1-3)Gal(b1-4)Glc
# Outline: as §1
# [16] = molecular target: Gal(b1-3)GlcNAc(b1-3)Gal(b1-4)[Fuc(a1-3)]GlcNAc(b1-6)[Gal(b1-3)GlcNAc(b1-3)]Gal(b1-4)Glc
# Outline: as §1
# [17] = molecular target: Gal(b1-3)[Neu5Ac(a2-6)]GalNAc
# Outline: as §1
# [18] = molecular target: Gal(b1-3)[Neu5Ac(a2-6)]GlcNAc(b1-4)Gal(b1-4)Glc
# Outline: as §1
# [19] = molecular target: Gal(b1-4)GlcNAc(b1-2)Man(a1-3)[Gal(b1-4)GlcNAc(b1-2)Man(a1-6)][GlcNAc(b1-4)]Man(b1-4)GlcNAc(b1-4)[Fuc(a1-6)]GlcNAc
# Outline: as §1
# [20] = molecular target: Gal(b1-4)GlcNAc(b1-3)Gal(b1-4)GlcNAc(b1-3)Gal(b1-4)GlcNAc(b1-2)Man(a1-3)[Gal(b1-4)GlcNAc(b1-3)Gal(b1-4)GlcNAc(b1-3)Gal(b1-4)GlcNAc(b1-2)Man(a1-6)]Man(b1-4)GlcNAc(b1-4)GlcNAc
# Outline: as §1
# [21] = molecular target: Gal(b1-4)GlcNAc(b1-3)Gal(b1-4)GlcNAc(b1-3)Gal(b1-4)GlcNAc(b1-3)Gal(b1-4)GlcNAc(b1-2)Man(a1-3)[Gal(b1-4)GlcNAc(b1-3)Gal(b1-4)GlcNAc(b1-3)Gal(b1-4)GlcNAc(b1-3)Gal(b1-4)GlcNAc(b1-2)Man(a1-6)]Man(b1-4)GlcNAc(b1-4)GlcNAc
# Outline: as §1
# [22] = molecular target: Gal(b1-4)GlcNAc(b1-3)Gal(b1-4)GlcNAc(b1-3)Gal(b1-4)GlcNAc(b1-3)Gal(b1-4)GlcNAc(b1-2)[Gal(b1-4)GlcNAc(b1-3)Gal(b1-4)GlcNAc(b1-3)Gal(b1-4)GlcNAc(b1-3)Gal(b1-4)GlcNAc(b1-6)]Man(a1-6)[Gal(b1-4)GlcNAc(b1-3)Gal(b1-4)GlcNAc(b1-3)Gal(b1-4)GlcNAc(b1-3)Gal(b1-4)GlcNAc(b1-2)Man(a1-3)]Man(b1-4)GlcNAc(b1-4)[Fuc(a1-6)]GlcNAc
# Outline: as §1
# [23] = molecular target: Gal(b1-4)GlcNAc(b1-3)Gal(b1-4)GlcNAc(b1-3)Gal(b1-4)GlcNAc(b1-3)Gal(b1-4)GlcNAc(b1-3)Gal(b1-4)GlcNAc(b1-2)[Gal(b1-4)GlcNAc(b1-3)Gal(b1-4)GlcNAc(b1-3)Gal(b1-4)GlcNAc(b1-3)Gal(b1-4)GlcNAc(b1-3)Gal(b1-4)GlcNAc(b1-6)]Man(a1-6)[Gal(b1-4)GlcNAc(b1-3)Gal(b1-4)GlcNAc(b1-3)Gal(b1-4)GlcNAc(b1-3)Gal(b1-4)GlcNAc(b1-3)Gal(b1-4)GlcNAc(b1-2)Man(a1-3)]Man(b1-4)GlcNAc(b1-4)[Fuc(a1-6)]GlcNAc
# Outline: as §1
# [24] = molecular target: Gal(b1-4)GlcNAc(b1-3)[Fuc(a1-3)GlcNAc(b1-6)]Gal(b1-4)Glc
# Outline: as §1
binder,measurement,setting,value
B1,glycan array binding signal (z-score),Fuc(a1-2)Gal,-0.522
same,glycan array binding signal (z-score),[1],2.69
same,glycan array binding signal (z-score),[2],-0.322
same,glycan array binding signal (z-score),[3],1.29
same,glycan array binding signal (z-score),[4],-0.154
same,glycan array binding signal (z-score),[5],-0.199
same,glycan array binding signal (z-score),[6],0.439
same,glycan array binding signal (z-score),[7],-0.474
same,glycan array binding signal (z-score),[8],-0.673
same,glycan array binding signal (z-score),[9],4.03
same,glycan array binding signal (z-score),[10],8.13
same,glycan array binding signal (z-score),Gal(a1-3)Gal(b1-4)GlcNAc,-0.489
same,glycan array binding signal (z-score),[11],-0.616
same,glycan array binding signal (z-score),Gal(a1-3)GalNAc,-0.069
same,glycan array binding signal (z-score),[12],2.6
same,glycan array binding signal (z-score),[13],0.437
same,glycan array binding signal (z-score),[14],3.77
same,glycan array binding signal (z-score),[15],0.105
same,glycan array binding signal (z-score),[16],12.8
same,glycan array binding signal (z-score),[17],-0.208
same,glycan array binding signal (z-score),[18],-0.044
same,glycan array binding signal (z-score),[19],-0.897
same,glycan array binding signal (z-score),[20],2.45
same,glycan array binding signal (z-score),[21],2.49
same,glycan array binding signal (z-score),[22],-0.629
same,glycan array binding signal (z-score),[23],-0.112
same,glycan array binding signal (z-score),[24],0.415
